# Source: PubChem BioAssay (National Center for Advancing Translational Sciences (NCATS))
# FBPA coupling cs – counter-screen for Giardia aldolase inhibitors: coupling enzyme system. coupling enzyme system counterscreen, AmpLite Red fluorescence. activity change, negative = inhibition, % at 58.2 µM, hits read low. actives 0.67% (n = 290,000); in the data active means activity change below about -30%
#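 Final compound at 57.5 uM, incubated 10 min at RT with coupling enzyme reagent (glyceraldehyde-3-phosphate), then 20 min with substrate and AmpLite Red detection. Fluorescence read at 525/598 nm; tests interference with the coupling assay, not aldolase inhibition.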
# Sfp inh – inhibitors of Bacillus subtilis Sfp phosphopantetheinyl transferase; Q9F4F7; Biochemical Sfp PPTase activity, qHTS; Potency, µM, for inactives: largest response in the series, negative = inhibition, usual class: inhibitors; actives 3.5% (n = 310,000); AID 1490;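 further: the enzyme is Sfp with the accession as filed and its product quenches rhodamine fluorescence; potency means the concentration at half of the fitted maximal effect; 0% = enzyme reaction without inhibitor and -100% = no enzyme wells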
#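 Compounds were incubated with enzyme (final 15 nM) for 15 min at room temperature before substrate addition started the reaction. Fluorescence at 525 nm excitation, 598 nm emission was recorded immediately and after 30 minutes.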
# G9a block – blocks human histone lysine methyltransferase G9a. Q96KQ7. G9a H3K9 monomethylation, AlphaScreen, 2 h. Potency, µM (highest dose often 102 µM), inactives show top-dose activity, negative = inhibition, usual class: inhibitors. actives 8.8% (n = 350,000). AID 504332; further: potency means the concentration at half of the fitted maximal effect; nearly all actives have a fitted effect of over 75% in size
# Target sequence (Q96KQ7 913-1193 limits assumed): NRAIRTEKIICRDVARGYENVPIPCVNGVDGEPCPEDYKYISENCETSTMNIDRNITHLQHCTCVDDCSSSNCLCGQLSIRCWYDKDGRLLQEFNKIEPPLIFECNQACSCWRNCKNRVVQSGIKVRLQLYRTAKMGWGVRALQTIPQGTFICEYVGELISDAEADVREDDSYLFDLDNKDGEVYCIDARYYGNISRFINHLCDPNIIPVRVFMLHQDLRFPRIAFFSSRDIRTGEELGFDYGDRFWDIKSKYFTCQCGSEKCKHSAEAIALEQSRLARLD
#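 Compounds were preincubated with 20 nM G9a for 15 min, after which biotinylated H3K9 peptide (500 nM) and SAM (20 uM) started a 2 h room-temperature reaction. Monomethylated product was quantified by antibody-based AlphaScreen chemiluminescence.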
# Tau FP inhib – blocks human tau fibril formation measured by polarization. K18 P301L tau heparin fibrillization, Alexa594 FP, 6 h. P10636. Potency, µM (doses to about 57.7 µM), for inactives: at the top dose activity, negative = inhibition, most hits filed as inhibitors. AID 1468. actives 0.39% (n = 280,000); further: potency means the concentration at half of the fitted maximal effect; nearly all actives have a fitted effect of over 55% in size
# Target sequence (P10636 561-689 P618L limits assumed): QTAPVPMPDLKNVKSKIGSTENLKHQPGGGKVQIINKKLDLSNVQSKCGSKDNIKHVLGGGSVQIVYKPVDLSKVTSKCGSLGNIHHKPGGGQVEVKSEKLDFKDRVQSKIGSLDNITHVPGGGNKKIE
#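 Steps: dispense K18 P301L tau (15 uM plus 0.24 uM Alexa 594 tracer, final) in pH 7 sodium acetate; add compound; add heparin (20 uM final); incubate 6 hr, 37 C; add ThT (30 uM final); after 1 hr ambient, read FP.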
# Tau fluor counter – counter-screen for tau fibril formation inhibitors. tau K18 P301L Alexa594 fluorescence, heparin fibrillization. Potency, µM (top dose mostly 57.7 µM), without a hit: at the top dose activity change, negative = decrease. actives 0.93% (n = 280,000); further: potency means the concentration at half of the fitted maximal effect; nearly all actives have a fitted effect of over 55% in size
#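 Human tau K18 P301L (15 uM unlabeled, 0.24 uM Alexa 594-labeled) in 100 mM sodium acetate pH 7 with 20 uM heparin, 6 hr at 37 C. ThT 30 uM added, 1 hr ambient; Alexa 594 FP and total fluorescence read at 555/632 nm.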
# Tau ThT inhib – tau fibrillization inhibition (ThT binding) | Potency, µM (doses to about 57.4 µM), without a hit: top-dose activity, negative = inhibition, usual class: inhibitors | AID 1460 | recombinant tau K18 P301L, heparin-induced fibrillization, ThT fluorescence | actives 2.1% (n = 270,000) | P10636; further: potency means the concentration at half of the fitted maximal effect; nearly all actives have a fitted effect of over 55% in size
#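 Fibril formation assay: tau K18 P301L at 15 uM with trace Alexa 594 label, heparin inducer 20 uM, pH 7 sodium acetate buffer, 37 C for 6 hr; endpoint ThT signal.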
# * = called active by the depositor; u = inconclusive; x = not tested or not shown; ! = not active in a repeat; [ ] = another dose, or the depositor's remark. Rows were chosen to be rich in hits. Some 11% of all compounds tested hit in one or more screens of this group. Unless noted, the call rests on the fitted dose curve; in most records, active means well fitted curve in the direction sought with a large enough effect; inconclusive means small, poorly fitted or top-dose-only effect, or another doubt; inactive means no such curve, though single readings can be large; an effect the other way counts as inactive or inconclusive. Unless noted, on the % scale 0 is the no-effect control and ±100 the full control effect.
SMILES,FBPA coupling cs,Sfp inh,G9a block,Tau FP inhib,Tau fluor counter,Tau ThT inhib
Cc1cccc2c(=O)c(Br)c(C)n(Cc3ccccc3)c12,3,11%,x,u,-11%,u
CC(C)c1ccc(S(=O)(=O)c2cnc(SCC(=O)Nc3cccc(C(F)(F)F)c3)nc2N)cc1,x,x,-4%[59 µM],13µM*,u,u
O=C(NCc1ccccc1)c1nc(-c2ccc(Cl)cc2)n2c1CCCCC2,x,x,14µM*,-5%,0%,-3%
O=C(c1ccc(Br)o1)N1CCN(c2ccccn2)CC1,-17,25µM*,-50%[12.7 µM],5%,2%,1%
Cc1noc(C)c1-c1cc(NCCN2CCOCC2)ncn1,3,-25%,-3%[0.501 µM],x,x,x
Cc1ccc(S(=O)(=O)N2CCc3cc(C(=O)N(C)Cc4ccccc4)ccc32)cc1,x,x,-31%[59 µM],2%,-11%,u
Cn1c(=O)c2[nH]c(NCCCN3CCOCC3)nc2n(C)c1=O,1,7%,35µM*,8%,-1%,-12%
COc1cccc(Nc2ncc3nc(C)c(=O)n(C4CC4)c3n2)c1,0,27%,-2%[0.501 µM],x,x,x
CCOC(=O)C1CCN(C(=O)c2c(C)nn(-c3ccc(F)cc3)c2-n2cccc2)CC1,x,x,u,5%,0%,1%
FC(F)(F)c1cccc(NC(=S)NNC(=S)Nc2cccc(C(F)(F)F)c2)c1,-7,25µM*,35µM*,u,10µM*[quencher],28µM*
COc1cc(C2C(C(=O)c3ccc(C)o3)=C(O)C(=O)N2CCCn2ccnc2)cc(OC)c1OC (centres undefined),-1,-2%,x,x,x,x
N#CCCn1nc(-c2ccc(Br)cc2)cc1Nc1ccccc1NC(=O)C(F)(F)F,-8,1%,0%[59 µM],15%,20µM*[quencher],u
COc1cc(NC(=O)COc2cccc3c2OC(C)(C)C3)cc(OC)c1OC,x,x,22%[12.7 µM],x,x,x
S=C(NCCc1ccc(Cl)cc1)NCc1ccccc1,0,4%,x,x,x,x
CCN(CCO)c1nc(SC)nc2c1sc1nc(-c3ccco3)c3c(c12)CCC3,2,u,u,u,u,25µM*
CCOc1ccc(NC(=O)c2c(NC(=O)c3ccccc3F)sc3c2CCC3)cc1,x,x,0%[59 µM],-1%,-17%,-13%
CC(C)Oc1ccc(C(=O)N2CCN(CCc3ccccn3)CC2)cc1,x,x,-3%[59 µM],0%,8%,4%
CC1CCN(S(=O)(=O)c2ccc(NC(=O)CSc3nnnn3C)cc2)CC1,-3,7%,7%[59 µM],-9%,-11%,-1%
COc1cccc(C2c3c(-c4ccccc4O)n[nH]c3C(=O)N2CCc2ccc(OC)c(OC)c2)c1 (centres undefined),x,x,1%[59 µM],u,u,-17%
OC(COc1ccccc1)CSc1ncn[nH]1 (centres undefined),1,6%,13%[12.7 µM],6%,3%,-5%
Cc1ccc(S(=O)(=O)Cn2nnnc2C(c2ccccn2)N2CCN(c3ccccc3)CC2)cc1 (centres undefined),6,-8%,35µM*,13%,-25%,-7%
C=CCc1ccccc1OCC(O)CN1CCN(Cc2ccc3c(c2)OCO3)CC1 (centres undefined),0,7%,45µM*!,2%,-5%,-4%
CCOc1ccc(CN(C(=O)/C=C/c2ccco2)C2CCS(=O)(=O)C2)cc1 (centres undefined),1,u,45µM*,x,x,x
CC(=O)N1CCc2cc(C(=O)CN3CCN(c4ccccc4F)CC3)ccc21,0,50µM*,14µM*,-7%,-15%,u
Cc1ccc(S(=O)(=O)Nc2cc(C(F)(F)F)ccc2N2CCOCC2)c(C)c1,0,-9%,50µM*,12%,-23%,-13%
SMILES,FBPA coupling cs,Sfp inh,G9a block,Tau FP inhib,Tau fluor counter,Tau ThT inhib
O=c1cc(-c2ccccc2O)oc2c(O)c(O)ccc12,-56*,4µM*,x,13µM*,u,11µM*
Fc1ccc(C(c2ccc(F)cc2)N2CCN(C/C=C\c3ccccc3)CC2)cc1,0,-1%,-1%[21.5 µM],-3%,-14%,-16%
Cc1cccc(OCCOC(=O)c2ccc(F)c(S(=O)(=O)N3CCOCC3)c2)c1,x,x,24%[12.7 µM],x,x,x
Cc1cc(C)c(NC(=O)CSc2ncc3c(n2)-c2cc(Cl)ccc2N(C)S3(=O)=O)c(C)c1,x,x,11%[59 µM],u,-12%,-7%
O=C(c1ccc(Br)cc1)c1cc2ccc(O)cc2oc1=O,6,u,71µM*,x,x,x
O=C(NCc1n[nH]c(=S)n1-c1ccc([N+](=O)[O-])cc1)c1ccc(S(=O)(=O)N2CCOCC2)cc1,-1,-1%,7.1µM*,3%,1%,6%
COCC#Cc1ccc(C2C(C)CCC3C(=O)N4C(CCC(C)C4c4ccc(C#CCOC)cc4)C(=O)N32)cc1 (centres undefined),1,3%,x,2%[11.6 µM],-4%[11.6 µM],-9%[11.5 µM]
Cc1ccc(C(C)C)c(OCC(=O)NCC2(N3CCOCC3)CCCCC2)c1,x,x,-4%[59 µM],0%,-7%,u
NS(=O)(=O)c1ccc(-c2ccc(/C=C3\C(=O)Nc4cc(Cl)ccc43)o2)cc1,0,u,11µM*,3%,u,u
CN(C)c1ccc(/C=C2/C=C(c3ccc4c(c3)CCCC4)OC2=O)cc1,1,-3%,-17%[59 µM],u,u,3.2µM*
COc1ccc(NC(=O)c2ccccc2Cl)c(NC(=O)c2ccco2)c1,1,8%,u,x,x,x
Clc1cccc(CNc2nc(-c3cccnc3)nc3ccccc23)c1,1,-29%,45µM*,x,x,x
Cc1ccc(C(=O)Oc2oc(-c3ccco3)nc2C=Nc2ccc(Cl)cc2)cc1,-3,u,50µM*,-15%,-6%,u
O=C(NCC1CCN(C(=O)c2c(F)c(F)c(F)c(F)c2F)CC1)c1c(F)c(F)c(F)c(F)c1F,x,6%,79µM*,x,x,x
CN(C)c1ccc(C=NC(CO)C(O)c2ccc([N+](=O)[O-])cc2)cc1 (centres undefined),0,9%,13%,-3%,-12%,x
COC(=O)c1ccc2c(c1)SC1=C(CCCC1=O)N2,-5,-4%,u,5%,-6%,13µM*
O=C(O)c1ccc(N/N=C/c2cc3c(cc2[N+](=O)[O-])OCO3)cc1,7,1%,u,3%,-29%,14µM*
C/C(=N/NS(=O)(=O)c1ccccc1)c1c[nH]c2ccccc12,-4,-9%,22µM*,x,x,x
Nc1ccccc1SCc1csc(-c2ccc(Cl)cc2)n1,-4,14µM*,35µM*,5%,u,u
CCOC(=O)CCC(NC(=O)CCC(=O)NC(CCC(=O)OCC)C(=O)OCC)C(=O)OCC (centres undefined),0,15%,2%[59 µM],-14%,-1%,-3%
O=C(NNC(=O)c1cc2cc(Br)ccc2oc1=O)c1ccc(O)cc1O,3,-25%,-3%,3%,u,8.9µM*
CCN(CC(=O)Nc1ccc2c(c1)OCCO2)C(=O)c1ccc([N+](=O)[O-])s1,x,x,-36%[12.7 µM],x,x,x
Nc1ncnc(Sc2ncccn2)c1[N+](=O)[O-],-3,35µM*,u,-4%,u,u
S=c1[nH]nc(Cc2noc3ccccc23)n1-c1ccc(Cl)cc1,5,-8%,1.4µM*,-3%,-12%,-8%
